± gives the standard deviation.
Tests used:
[1] = test system: MILI (PIWIL2) piRISC loaded with L1MC piRNA (26 nt); assay: pre-steady-state target cleavage rate (min^-1); guide: L1MC piRNA 5'p-UAACUAAAUACUAUGCAAGCUGUAGG; higher = faster piRNA-guided slicing of the target;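 further: 1 nM active piRISC with 0.1 nM target library at 33 °C single turnover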
How it was run: (§1)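 Cleave-'n-Seq measured uncleaved targets by sequencing after a transcribed, DNA-blocked target RNA library […] was mixed with 1 nM active affinity-purified piRISC holding one synthetic guide, with or without 500 nM GTSF1 partner protein, at 33 °C in HEPES–potassium acetate buffer for 0–8 or 0–960 min. Counts were normalised to depth and to weakly complementary targets, three trials were pooled, and k3 was capped at 0.0001 min^-1. A burst-and-steady-state fit gave the pre-steady-state cleavage rate.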

[2] = test system: EfPiwi piRISC loaded with L1MC piRNA (26 nt); assay: pre-steady-state target cleavage rate (min^-1); auxiliary factor: 500 nM Ephydatia muelleri Gtsf1; guide: L1MC piRNA 5'p-UAACUAAAUACUAUGCAAGCUGUAGG; MIWI and MILI are mouse PIWI proteins and EfPiwi is from a freshwater sponge; tags in brackets are library labels; higher = faster piRNA-guided slicing of the target
How it was run: as §1

[3] = auxiliary factor: 500 nM mouse GTSF1
[4] = auxiliary factor: none (no GTSF1)

| Sequence | pre-steady-state target cleavage rate [1, 3] | pre-steady-state target cleavage rate [1, 4] | pre-steady-state target cleavage rate [2] |
| --- | --- | --- | --- |
| UCCUGGAACAGCUUGCAAAGUAUUUAGUUA | 0.135 ± 0.0089 | 0.00796 ± 0.0019 | 0.0333 ± 0.0089 |
| UCCUGCUUGAGCUUGCAUAGUAUUUAGUAA | 0.172 ± 0.021 | 0.00365 ± 0.0027 | 0.00772 ± 0.0023 |
| UCCUGGAAGACCUUGCAUAGUAUUUAGUUA | 0.212 ± 0.02 | 0.00774 ± 0.0029 | 0.00668 ± 0.003 |
| UCCUGCUACAGCUUGGAUAGUUUUUAGUUA | 0.0668 ± 0.012 | 0.00289 ± 0.0027 | 0.0172 ± 0.0039 |
| UCCUGGAUCAGCUUGCAAAGUAUUUAGUUA | 0.151 ± 0.015 | 0.00946 ± 0.0023 | 0.0218 ± 0.0057 |
| UCCUGGAUCAGGUUGCAUAGUAUUUAGUUA | 0.182 ± 0.02 | 0.00807 ± 0.0024 | 0.0232 ± 0.0061 |
| UCCUGCUACAGCUUGCAUAGUGUUUAGUUA | 0.197 ± 0.02 | 0.00436 ± 0.0027 | 0.0065 ± 0.0019 |
| UCCUCCUACAGCAUGCAUAGUAUUUAGUAA | 0.231 ± 0.019 | 0.00366 ± 0.0021 | 0.00521 ± 0.0023 |
| UCCUGCUACAGGUUGCAUACUAUUUAGUUA | 0.0385 ± 0.0068 | 0.00412 ± 0.002 | 0.00621 ± 0.0019 |
| UCCUGGAACAGCUUGCAUAGUAUGUUAGUUA | 0.243 ± 0.046 | 0.0048 ± 0.0027 | 0.00812 ± 0.0028 |
| UCCUGGAACAGCUUGCAUAGUAUUGUAGUUA | 0.151 ± 0.02 | 0.00351 ± 0.0026 | 0.00741 ± 0.0027 |
| UCCUCCUACACGUUGCAUAGUAUUUAGUUA | 0.321 ± 0.021 | 0.00729 ± 0.0026 | 0.136 ± 0.035 |
| UCCUGGAACUGCUUGCAUAGUAUUUAGUUA | 0.228 ± 0.016 | 0.00612 ± 0.002 | 0.0203 ± 0.006 |
| UCCUCUACAGCUUGCAUAGUAUUUAGUUA | 0.31 ± 0.013 | 0.00953 ± 0.0028 | 0.183 ± 0.045 |
| UCCUGCUACAGCAUGCAUAGUAAUUAGUUA | 0.225 ± 0.022 | 0.00692 ± 0.0027 | 0.007 ± 0.0024 |
| UCCUGCUACAGCCUUGCAUAGUAUUUAGUUA | 0.308 ± 0.025 | 0.00822 ± 0.0026 | 0.0116 ± 0.0041 |
| UCCUCCUACCAGCUUGCAUAGUAUUUAGUUA | 0.275 ± 0.017 | 0.00841 ± 0.0025 | 0.0186 ± 0.0056 |
